The record followed here is PubChem BioAssay (NCI).

The structures appear in SMILES notation. Compounds without any hit were thinned out: in the full panel of roughly 83,000, 20% have a hit.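 48-hour exposure, single concentration, 96-well plates; percent growth endpoint where 0 means no net growth. Active: below 10.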 Calls of active or inactive are those of the source.

This test concerns MDA-MB-468 breast. Briefly: NCI-60 one-dose screen, 48 h (100 = growth as untreated, 0 = no growth, -100 = all killed). The note with it: 10 µM unless noted.
As to `O=C(/C=C/c1cccc(O)c1)c1ccccc1O`, the growth was 85% (inactive). Consider `CCOC(=O)C1=CCC(n2cc(F)c(=O)[nH]c2=O)O1` (centres undefined), for which the growth was 134% (inactive). Turning to `CC(C)=CCc1ccc(O)c(=O)cc1C(C)C`, the growth was -24.2% (active). Turning to `Cc1ccc(-c2nc([P+](c3ccccc3)(c3ccccc3)c3ccccc3)c(N3CCOCC3)o2)cc1`, the growth was -27.6% (active). Turning to `CNC(=O)c1c(NC(=O)c2cccc(C(F)(F)F)c2F)sc2c1CCC(=O)C2`, the growth is 0.936% (active). The value for `O=C(Nc1ccccc1O)c1ccc(CNC(=O)c2ccsc2Nc2ccnc(C(F)(F)F)c2)cc1` was -17.2% (active); that for `COc1ccc(S(=O)(=O)n2ccc(-c3ccc4c(c3)CCC(C)(C)O4)n2)cc1OC` was 28.4% (inactive).

Regarding `CCN(CC)CCS(=O)(=O)CCNc1ccnc2cc(Cl)ccc12`, the growth was -49.2% (active). For `Clc1ccc(-c2csc(Nc3cccc(Nc4csc(-c5ccc(Cl)cc5)n4)c3)n2)cc1`, the growth is 77% (inactive). As for `COc1cc2c3c(n([C@@H]4CCOC4)c(=O)c2cc1OC)-c1cc2c(cc1C3=O)OCO2`, the growth is 11.2% (inactive). Consider `O=C1Nc2cc(OC(F)(F)F)ccc2Oc2ccc(-c3ccnc(N4CC[C@H](O)C4)c3)cc21`, for which the growth is -28.9% (active). As for `CCOC(=O)N1CCc2c(sc3nc4nc[nH]n4c(=O)c23)C1`, the growth is 112% (inactive). Regarding `NCCCOc1cc2ccccc2cc1C(=O)Nc1ccc(Cl)cc1OC(=O)c1cc2ccccc2cc1OCCCN`, the growth was -86% (active). Take `CN1CCN(Cc2ccc(NC(=O)c3cncc(C#Cc4cnc(N)c5ccncc45)c3)cc2C(F)(F)F)CC1`: the growth is 35.5% (inactive).
